Assay [1] in a line: Primary redox qHTS assay for identification of artifact compounds. (AID 1845223).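 Also: 0% = DMSO and 100% = reference compound.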 The procedure, abridged: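 Redox-cycling detection via DTT (250 uM final) oxidation coupled to Amplex Red (25 uM)/HRP (250 mU/mL) in HBSS. 15 min preincubation plus 30 min after DTT, room temperature. Ex/Em 525/598 nm; 4-parameter Hill fit against DMSO and 10 uM DA3003.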
Assay [2] can be described thus: qHTS drug screen for cell cycle checkpoint inhibitors in PARPi-resistant BRCA-mutant ovarian cancer cell lines. (AID 1963452; calls by dose curve). Particulars: PEO1/OlaR viability, CellTiter-Glo luminescence, 96 h, stronger effect = lower value. In a few lines: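 PEO1, PEO4 and PEO1/OlaR ovarian cancer cells, 600 per well, exposed 96 h at 37C to a dilution series. Viability read by CellTiter-Glo luminescence, normalized to DMSO and empty wells; activity summarized as Z-AUC.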

Assay [3] concerns the target Cytochrome P450 2D6 (Homo sapiens) (UniProt P10635). Put plainly: qHTS for inhibitors of CYP2D6 against the NCATS DSHEA and TCM libraries (AID 1919972). Also: % is scaled to controls: 0 for no effect and ±100 for the full control effect. The procedure, abridged: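 qHTS, concentration–response format with most substances from 19.5 nM. CYP2D6 + pro-luciferin substrate, 15 min with compound, then 1x NADPH regen, 30–45 min RT dark. Glo detection 30 min, luminescence. Quinidine control.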

The target in assay [4] is Cytochrome P450 2C9 (Homo sapiens) (UniProt P11712). Briefly: qHTS for inhibitors of CYP2C9 against the NCATS DSHEA and TCM libraries (AID 1919973).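 Also: luminogenic pro-luciferin CYP2C9 substrate turned into luciferin with NADPH regeneration; series mostly up to about 34 µM; % is scaled to controls: 0 for no effect and ±100 for the full control effect.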 The procedure, abridged:
(§1)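 Isoform-specific enzyme and substrate levels; enzyme-free wells as background. Reaction: 1x NADPH regenerating system, 30-45 min, room temperature, shielded from light; luminescent detection reagent added, 30 min.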

Assay [5] deals with Cytochrome P450 2C19 (Homo sapiens) (UniProt P33261). Briefly: qHTS for inhibitors of CYP2C19 against the NCATS DSHEA and TCM libraries (AID 1919974).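 Also: luminescence from luciferin released by CYP2C19 oxidation of a pro-luciferin substrate; % is scaled to controls: 0 for no effect and ±100 for the full control effect.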 The procedure, abridged:
as §1

Assay [6] can be described thus: KB-3-1 P-gp reporter qHTS against the NCATS DSHEA and TCM libraries (AID 1919975). Also: 0% is about no effect. The procedure, abridged: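 Parental KB-3-1 human cervical adenocarcinoma cells (500 cells/well, DMEM + 10% FBS) were treated with substances for ~72 h at 37C; viability was read by CellTiter-Glo luminescence.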
In general terms: Quantitative high-throughput screening tests each substance at several concentrations.

Assay [7] concerns the target Cytochrome P450 1A2 (Homo sapiens) (UniProt P05177). Briefly: qHTS for inhibitors of CYPIA2 against the NCATS DSHEA and TCM libraries (AID 1919976).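 Also: light from luciferin formed by CYP1A2 from a pro-luciferin substrate; series mostly up to about 37 µM; % is scaled to controls: 0 for no effect and ±100 for the full control effect.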 In a few lines: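 Furafylline served as the plate control. Compounds met CYP1A2 and pro-luciferin substrate 15 min before NADPH regeneration solution (1x) was added; after 30-45 min at RT, P450-Glo reagent was added for 30 min and luminescence was measured.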

The nature of assay [8]: qHTS Counterscreen for compound interference against the NCATS DSHEA and TCM libraries (AID 1919978). Also: % of control where 0% means no effect. The note with it: firefly luciferase detection reagent interference, luminescence. The procedure, abridged: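 D-luciferin (1 uM final) or 100 mM potassium phosphate buffer alone was preincubated 15 min at RT with compounds (19.5 nM to 39.8 uM final). Luciferin detection reagent was then added and luminescence read after 30 min at RT.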

Assay [9] can be described thus: Dual reporter qHTS for agonist of Pregnane X Receptor (hPXR) against the NCATS DSHEA and TCM libraries: Fluorescence readout (AID 1920058). Also: 0% is about no effect. In a few lines:
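In this qHTS counter-read, reporter-bearing HepG2 cells in charcoal-stripped serum received substances for approximately 24 h before viability was assessed fluorometrically with CellTiter-Fluor.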

Assay [10] deals with Nuclear receptor subfamily 1 group I member 2 (Homo sapiens) (UniProt O75469). Briefly: Dual reporter qHTS for agonist of Pregnane X Receptor (hPXR) against the NCATS DSHEA and TCM libraries: Luminescence readout (AID 1920059). Also: 0% is about no effect. In a few lines:
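Luminescent PXR reporter read (ONE-Glo) after a CellTiter-Fluor viability read, following 24 h, 37C treatment of HepG2 cells stably carrying hPXR-Luc.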

For assay [11] the target is unchanged. Briefly: Dual reporter qHTS for antagonist of Pregnane X Receptor (hPXR) against the NCATS DSHEA and TCM libraries: Luminescence Readout (AID 1920060).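 Also: HepG2 cells carrying hPXR luciferase reporter stimulated with rifampicin at 2 µM; 0% is about no effect.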 The procedure, abridged:
(§2)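 HepG2 hPXR-Luc, 2000 cells/well, charcoal-stripped FBS medium; 5 h attach; RIF 2 uM final; 24 h 37C/5% CO2; CellTiter-Fluor 1 h, fluor 405/540; ONE-Glo 30 min RT, lum.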

Assay [12] in a line: Dual reporter qHTS for antagonist of Pregnane X Receptor (hPXR) against the NCATS DSHEA and TCM libraries: Fluorescence Readout (AID 1920061). Also: 0% is about no effect. The procedure, abridged: as §2
[13] abbreviates: measured here: PEO1 parental Z-AUC.

We go through 23 molecules from PubChem BioAssay (NCATS).

Inconclusive results are not listed. Active and inactive are the calls of the source. Unless noted, calls follow the shape of the dose curve; as a rule, active = well fitted curve in the direction sought with a large enough effect; inconclusive = small, poorly fitted or top-dose-only effect, or another doubt; inactive = no such curve, though single readings can be large; an effect the other way counts as inactive or inconclusive.

Nuclear receptor subfamily 1 group I member 2 (Homo sapiens), sequence (O75469 whole entry, looked up): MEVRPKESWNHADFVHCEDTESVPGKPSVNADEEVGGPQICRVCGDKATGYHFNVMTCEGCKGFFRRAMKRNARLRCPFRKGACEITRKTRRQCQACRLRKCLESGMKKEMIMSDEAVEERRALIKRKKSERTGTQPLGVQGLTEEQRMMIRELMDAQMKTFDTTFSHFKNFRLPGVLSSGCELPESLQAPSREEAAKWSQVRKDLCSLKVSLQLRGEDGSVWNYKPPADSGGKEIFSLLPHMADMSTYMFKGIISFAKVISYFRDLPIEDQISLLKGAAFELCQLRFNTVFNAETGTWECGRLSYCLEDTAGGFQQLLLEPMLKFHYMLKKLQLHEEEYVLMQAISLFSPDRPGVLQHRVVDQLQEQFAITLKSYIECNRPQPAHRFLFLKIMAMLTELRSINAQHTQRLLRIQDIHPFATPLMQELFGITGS
Cytochrome P450 2C19 (Homo sapiens), sequence (P33261 whole entry, looked up): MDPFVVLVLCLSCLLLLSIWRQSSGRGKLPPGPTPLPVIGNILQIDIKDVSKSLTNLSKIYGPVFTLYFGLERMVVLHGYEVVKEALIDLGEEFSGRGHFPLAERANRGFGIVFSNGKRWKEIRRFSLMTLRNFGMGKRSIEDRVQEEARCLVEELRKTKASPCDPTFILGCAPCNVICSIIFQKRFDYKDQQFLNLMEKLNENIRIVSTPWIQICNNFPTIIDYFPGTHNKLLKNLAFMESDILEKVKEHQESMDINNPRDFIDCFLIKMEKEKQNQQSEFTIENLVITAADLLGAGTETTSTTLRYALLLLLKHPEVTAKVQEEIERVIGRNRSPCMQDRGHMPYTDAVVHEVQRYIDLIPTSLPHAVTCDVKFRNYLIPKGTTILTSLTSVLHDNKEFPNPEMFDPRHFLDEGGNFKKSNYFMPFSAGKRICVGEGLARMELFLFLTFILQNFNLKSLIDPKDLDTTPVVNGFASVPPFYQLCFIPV
Cytochrome P450 2D6 (Homo sapiens), sequence (P10635 whole entry, looked up): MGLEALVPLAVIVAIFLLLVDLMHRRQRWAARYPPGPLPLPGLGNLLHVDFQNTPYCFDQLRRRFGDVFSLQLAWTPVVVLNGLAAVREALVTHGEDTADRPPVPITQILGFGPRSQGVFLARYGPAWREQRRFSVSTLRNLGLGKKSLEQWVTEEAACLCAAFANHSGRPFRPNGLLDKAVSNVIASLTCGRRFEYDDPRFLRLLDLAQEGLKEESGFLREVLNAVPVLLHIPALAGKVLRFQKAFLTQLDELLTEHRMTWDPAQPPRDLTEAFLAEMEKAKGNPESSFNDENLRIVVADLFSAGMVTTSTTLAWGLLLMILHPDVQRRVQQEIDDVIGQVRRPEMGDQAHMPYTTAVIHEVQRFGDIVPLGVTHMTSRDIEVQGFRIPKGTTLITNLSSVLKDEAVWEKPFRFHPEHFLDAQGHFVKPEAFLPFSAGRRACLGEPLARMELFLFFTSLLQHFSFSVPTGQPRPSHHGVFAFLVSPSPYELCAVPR
Cytochrome P450 2C9 (Homo sapiens), sequence (P11712 whole entry, looked up, canonical isoform): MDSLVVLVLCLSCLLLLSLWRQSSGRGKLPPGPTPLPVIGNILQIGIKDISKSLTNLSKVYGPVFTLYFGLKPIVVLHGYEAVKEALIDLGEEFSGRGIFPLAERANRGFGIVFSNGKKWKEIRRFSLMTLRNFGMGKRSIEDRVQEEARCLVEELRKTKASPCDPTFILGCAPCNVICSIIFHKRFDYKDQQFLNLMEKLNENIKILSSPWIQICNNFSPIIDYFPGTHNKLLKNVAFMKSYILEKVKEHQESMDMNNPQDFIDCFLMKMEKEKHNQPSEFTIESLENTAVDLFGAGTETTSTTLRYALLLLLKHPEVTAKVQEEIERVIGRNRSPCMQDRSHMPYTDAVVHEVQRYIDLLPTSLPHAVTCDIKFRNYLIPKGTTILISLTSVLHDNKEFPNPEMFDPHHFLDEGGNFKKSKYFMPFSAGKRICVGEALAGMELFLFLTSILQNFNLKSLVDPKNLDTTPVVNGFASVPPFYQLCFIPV
Cytochrome P450 1A2 (Homo sapiens), sequence (P05177 whole entry, looked up): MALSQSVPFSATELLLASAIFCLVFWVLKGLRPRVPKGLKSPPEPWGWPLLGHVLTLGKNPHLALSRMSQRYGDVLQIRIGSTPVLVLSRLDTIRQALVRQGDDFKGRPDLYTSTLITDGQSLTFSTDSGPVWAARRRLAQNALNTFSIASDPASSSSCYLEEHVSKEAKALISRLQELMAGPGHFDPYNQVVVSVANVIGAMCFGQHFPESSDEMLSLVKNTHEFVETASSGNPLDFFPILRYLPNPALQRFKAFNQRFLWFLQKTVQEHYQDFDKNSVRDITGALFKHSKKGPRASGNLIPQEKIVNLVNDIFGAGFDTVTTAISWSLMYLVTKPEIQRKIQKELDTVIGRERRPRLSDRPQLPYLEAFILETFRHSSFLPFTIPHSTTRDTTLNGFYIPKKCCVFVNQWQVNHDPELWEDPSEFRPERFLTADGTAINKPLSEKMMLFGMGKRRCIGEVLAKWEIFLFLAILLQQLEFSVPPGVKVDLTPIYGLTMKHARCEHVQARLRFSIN

For the molecule `CCn1c(-c2nonc2N)nc2c(C#CC(C)(C)O)ncc(OCC3CCCNC3)c21` (stereo not given), the Potency result in assay [1] is “inactive”.
The same measure, in the same setting: then `C=C[C@H](/C=C\c1ccc(O)cc1)c1ccc(O)cc1`, with “inactive”.
Same read-out and setting: as for `CNC(=O)COC(=O)N1CCC(CCc2ccc(Cl)cc2)CC1`, the entry is “inactive”; as for `CC(=O)O[C@H]1[C@@]2(O)C[C@H](C)[C@H](OC(=O)c3ccccc3)[C@@H]2[C@@H](OC(=O)CO)[C@]2(OC(C)=O)C[C@H]3C(=O)C(C)(C)C[C@@H]3[C@@]1(C)[C@H]2OC(C)=O`, “inactive”; as for `CC(=O)OC1C(OC(=O)c2ccccc2)C2C(C)(C)CCC(OC(C)=O)C2(C)C23CCC(C)(C2)C(=O)CC13` (stereo not given), “inactive”.
Turning to `COc1c(C)cc(NC(=O)c2nn(Cc3ccc(F)cc3)c3c2CN(C(=O)c2ccc[nH]2)C[C@]3(C)C(N)=O)cc1C`, the redox activity (% of DA3003) in assay [1] was 7.9% [at 11.5 µM] (inactive). Also, the Z-AUC in assay [2] is -0.421 (inactive); in assay [2] (setting [13]) it was -0.262; in assay [2] (measured here: PEO4 Z-AUC), -0.568.
Take `COc1cc(N2CCOCC2)ccc1NC(=O)c1csc(-c2cccnc2)n1`: the Potency entry in [1] is “inactive”.
`CCC(C)C(=O)O[C@H]1[C@H](O)[C@@]2(COC(C)=O)C(CC1(C)C)C1=CCC3[C@@]4(C)CC[C@H](O[C@@H]5O[C@H](C(=O)O)[C@@H](O)[C@H](O)[C@H]5O)[C@@](C)(CO)C4CC[C@@]3(C)[C@]1(C)C[C@@H]2O` (stereo not given in full): in [1], the redox activity (% of DA3003) was 14.3% [at 11.5 µM] (inactive).
With `N[C@@H]1c2cccnc2[C@H](OC(=O)N2CCC(n3c(=O)[nH]c4ncccc43)CC2)CC[C@H]1c1cccc(F)c1F`, the Potency entry in assay [1] is “inactive”.
Consider `C=C(C)C(=O)O[C@H]1C[C@@](C)(O)C2(O)CCC(C)(/C=C3/OC(=O)C(COC)=C31)O2` (stereo not given in full), for which the Potency entry in assay [1] was “inactive”.
In the case of `COC1=CC(=O)C[C@@H](C)[C@@]12Oc1c(Cl)c(OC)cc(OC)c1C2=O`, the Potency result in assay [1] was “inactive”.
`O=C(c1c(F)ccc(NS(=O)(=O)N2CC[C@@H](F)C2)c1F)c1c[nH]c2ncc(-c3cnc(C4CC4)nc3)cc12`: the Potency result in assay [1] is “inactive”. Moreover, the Z-AUC in assay [2] was -0.0874 (inactive); in assay [2] (setting [13]) it was 0.401; in [2] (measured here: PEO4 Z-AUC) it was 0.486.
Take `C=C1[C@H]2CC[C@H](C(=O)O)[C@@]23CC[C@H](C3)C1(C)C`: the Potency entry in assay [1], in assay [4], in assay [5] and in [7] was “inactive” each time. Moreover, the result in [3], in [6], in [9], in [10], in assay [11] and in assay [12] was inactive. Also, the max response in assay [8] is 1.56% (inactive).
Consider `COc1ccc(S(=O)(=O)Nc2c(C)cc(C)cc2C)cc1`, for which the Potency entry in assay [1] is “inactive”.
For `O=C(NCCCNC(=O)c1ccc[nH]c1=O)c1cc(-c2ccccc2)on1`, in assay [1], the Potency entry is “inactive”. Moreover, the Z-AUC in assay [2] was 0.194 (inactive); in assay [2] (setting [13]) it was 0.0234; in assay [2] (measured here: PEO4 Z-AUC), -0.178.
With `COc1nc2ccc(Br)cc2cc1[C@@H](c1ccccc1)[C@@](O)(CCN(C)C)c1cccc2ccccc12`, in assay [1], the Potency entry is “inactive”.
Turning to `COc1ccc(C#Cc2ccc(C(=O)N3CCC[C@@H](O)C3)c(F)c2)cc1`, in [1], the Potency result was “inactive”.
The same measure, in the same setting: as for `CCC(C)CNCC(=O)N1CCC2SC=CC2C1COc1cccc(C)c1` (stereo not given), the entry is “inactive”; as for `CC(=O)OCC(=O)[C@@]12O[C@@H]1C[C@H]1[C@@H]3CC=C4C[C@@H](O)CC[C@]4(C)[C@H]3CC[C@@]12C`, “inactive”; as for `CC1(NC(=O)c2ccc(C#Cc3cccc(F)c3)cn2)COC1`, “inactive”.
On the same count and under the same terms, as for `Cc1sc2c(c1C)C(c1ccc(Cl)cc1)=N[C@H](CC(=O)NCCCCNC(=O)COc1cccc3c1C(=O)N([C@H]1CCC(=O)NC1=O)C3=O)c1nnc(C)n1-2`, the entry is “inactive”.
On to `COCCNCc1ccc(-c2cc3nccc(Oc4ccc(NC(=O)C5(C(=O)Nc6ccc(F)cc6)CC5)cc4F)c3s2)nc1`, for which the Potency result in [1] was “inactive”. Besides, the Z-AUC is -0.956 (inactive) in assay [2], -0.642 in [2] (setting [13]) and -0.561 in assay [2] (measured here: PEO4 Z-AUC).
With `CO[C@H]1[C@@H](O)[C@H](O[C@H]2CC[C@@]3(C)C(CCC4C3CC[C@]35COC6(COC(=O)C6)C3CCC45O)C2)O[C@@H](C)[C@@H]1OC1OC(CO)C(OC2OC(CO)C(O)C(O)C2O)C(O)C1O` (stereo not given in full), in assay [1], the redox activity (% of DA3003) is -0.0298% [at 11.5 µM] (inactive).
